Experiment [1] addresses Luciferin 4-monooxygenase (Photinus pyralis) (UniProt P08659). The experiment is described as follows: qHTS assay to identify small molecule inhibitors of firefly luciferase (AID 1224835). Further: nearly all actives have a fitted effect of over 25% in size. Further: potency means the concentration at half of the fitted maximal effect. Summed up:
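Biochemical qHTS: compounds run as interplate titrations against purified firefly enzyme, with D-luciferin and ATP each at its KM concentration. Light output recorded by CCD imaging.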

Experiment [2] is described as follows: qHTS assay to identify small molecule agonists of the constitutive androstane receptor (CAR) signaling pathway - cell viability counter screen (AID 1224836). Further: nearly all actives have a fitted effect of over 45% in size. The gist of the method:
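23 h treatment, 37 C, 5% CO2. Cell line: HepG2 stably expressing hCAR with a CYP2B6-2.2kb construct. Co-treatment: PK11195, 0.75 uM final. Read-out: CellTiter-Fluor fluorescence intensity.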
(In general: In qHTS, concentration-response curves come from the screen itself.)

Experiment [3] is described as follows: qHTS assay to identify small molecule antagonists of the constitutive androstane receptor (CAR) signaling pathway - cell viability counter screen (AID 1224837). Further: nearly all actives have a fitted effect of over 45% in size. The gist of the method:
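Using CellTiter-Fluor, viability is scored in HepG2 cells stably carrying hCAR and a 2.2kb CYP2B6 reporter after 23 hr compound exposure across 15 concentrations, with CITCO present at 50 nM.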

The target of experiment [4] is Nuclear receptor subfamily 1 group I member 3 (Homo sapiens) (UniProt Q14994). The experiment is described as follows: qHTS assay to identify small molecule agonists of the constitutive androstane receptor (CAR) signaling pathway (AID 1224839).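 Further: HepG2 cells stably carrying human CAR and a CYP2B6 luciferase reporter; nearly all actives have a fitted effect of over 15% in size.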 The gist of the method:
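Compounds tested at 15 concentrations on HepG2 cells stably harbouring hCAR and CYP2B6-2.2kb reporter constructs, co-treated with PK11195 (0.75 uM final), 24 h at 37 C; luminescent reporter signal quantified.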

Experiment [5] can be described thus: qHTS assay to identify small molecule antagonists of the estrogen related receptor signaling pathway with the pleiotropic PPARgamma coactivator (PGC) from Tox21 10K library - cell viability counter screen (AID 1224840; active means well fitted cell-killing curve with a large enough effect in the repeat runs, not every such curve was filed as active; further: nearly all actives have a fitted effect of over 40% in size). Summed up:
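Here the PGC/ERR cells serve as a cytotoxicity control: they are exposed to compounds for 17.5 hours at 37 C, and live-cell signal is quantified using CellTiter-Fluor fluorescence.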

The nature of experiment [6]: qHTS assay to identify small molecule antagonists of the estrogen related receptor signaling pathway with the pleiotropic PPARgamma coactivator (PGC) from Tox21 10K library (AID 1224841; call rule not given here; further: actives are mostly falling curves and most rising ones were filed inactive; nearly all actives have a fitted effect of over 50% in size). Summed up:
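Each well held 2,000 PGC/ERR cells, pre-incubated six hours (37 C, 5% CO2). Test substances in DMSO were added by pin tool and left for 18 h at 37 C before luciferase detection by One-Glo.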

Experiment [7] can be described thus: qHTS assay to identify small molecule agonists of the estrogen related receptor signaling pathway with the pleiotropic PPARgamma coactivator (PGC) from Tox21 10K library (AID 1224842). Further: nearly all actives have a fitted effect of over 15% in size. Further: potency means the concentration at half of the fitted maximal effect. The gist of the method:
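PGC/ERR reporter cell line, 2,000 cells per well, incubated 6 h at 37 C before 23 nL compound in DMSO was added. After 18 h at 37 C, One-Glo luminescence read following 30 min at room temperature.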

Experiment [8] addresses Thyrotropin receptor (Homo sapiens) (UniProt P16473). The experiment is described as follows: qHTS assay to identify small molecule agonists of the thyroid stimulating hormone receptor (TSHR) signaling pathway (AID 1224843; calls by dose curve; further: nearly all actives have a fitted effect of over 45% in size). The gist of the method: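 TSHR-HEK293 cells in agonist mode, 30 min room-temperature step, then cAMP measured by competitive HTRF (cAMP-d2 with anti-cAMP cryptate) after 1 h at room temperature. Tested at 15 concentrations in triplicate.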

Experiment [9] is described as follows: qHTS assay to identify small molecule agonists of the hypoxia (HIF-1) signaling pathway - cell viability counter screen (AID 1224844; calls by dose curve; further: nearly all actives have a fitted effect of over 50% in size; further: potency means the concentration at half of the fitted maximal effect). The gist of the method: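 Multiplexed with the HRE beta-lactamase assay, this viability read used CellTiter-Glo luminescence (30 min, RT) on HRE-bla ME-180 cells treated 17 hrs with compounds in 0.5% dialyzed FBS medium.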
Experiment [10] in a line: qHTS assay to identify small molecule agonists of H2AX (AID 1224845; active means well fitted activation curve with a large enough effect in the signal ratio in the repeat runs, not every such curve was filed as active; the % refers to the signal ratio). The gist of the method: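 Wild-type CHO-K1 cells, plated overnight, exposed 3hr at 37C to 15 concentrations (0.76% DMSO final). Lysed, then HTRF anti-pH2AX (S139) cryptate and anti-H2AX-d2 antibodies, 24 hr room temperature; 665/620 nm emission read.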
Experiment [11] can be described thus: qHTS assay to identify small molecule agonists of the hypoxia (HIF-1) signaling pathway (AID 1224846; active means well fitted activation curve with a large enough effect in the signal ratio in the repeat runs, not every such curve was filed as active; the % refers to the signal ratio). Summed up:
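Hypoxia-pathway activation was scored as increased beta-lactamase from an HRE-controlled reporter in ME-180 cells; plated at 2,000 cells per well with 0.5% dialyzed FBS, they were exposed 17 hrs to compounds and then given CCF4-AM.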

A short description of experiment [12]: qHTS assay to identify small molecule agonists of H2AX - cell viability counter screen (AID 1224847; calls by dose curve; further: top concentration of the series differs between compounds; nearly all actives have a fitted effect of over 30% in size). Summed up: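 Compounds tested at 15 concentrations were incubated 3 hr at 37C with wild-type CHO-K1 cells; cellular ATP-based luminescence (CellTiter-Glo) indicated viability.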
Experiment [13] can be described thus: qHTS assay to identify small molecule antagonists of the estrogen related receptor (ERR) signaling pathway from Tox21 library (AID 1224848). Further: nearly all actives have a fitted effect of over 50% in size. Further: potency means the concentration at half of the fitted maximal effect. Summed up:
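ERR reporter cell line (from NTP) seeded 2,000 cells/well, rested 6 h at 37 C/5% CO2, then pin-dosed with compounds in DMSO. After 18 h at 37 C, ONE-Glo added; luminescence read after 30 min at room temperature.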

Experiment [14] is described as follows: qHTS assay to identify small molecule agonists of the estrogen related receptor (ERR) signaling pathway from Tox21 library (AID 1224849; calls by dose curve; further: nearly all actives have a fitted effect of over 15% in size). As to conditions: ERR reporter cell line, ONE-Glo luciferase, 18 h; at 92.4 µM (top of the series) unless noted. The gist of the method: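 Six hours post-seeding at 37 C/5% CO2, ERR cells receive DMSO-solubilised compounds; after 18 h at 37 C, ONE-Glo reagent is applied and luminescence recorded.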

Experiment [15] is described as follows: qHTS RealTime-Glo MT Cell Viability Assay in HepG2 cells - 24 hour (AID 1224867). Further: nearly all actives have a fitted effect of over 50% in size. Summed up: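 Cells + NanoLuc/prosubstrate dispensed (600 cells/well) → 5 h at 37 C/5% CO2 → compounds in DMSO transferred → 40 h incubation at 37 C, luminescence read at 0, 8, 16, 24, 32, 40 h.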
The nature of experiment [16]: qHTS RealTime-Glo MT Cell Viability Assay in HEK293 cells - 32 hour (AID 1224868). The gist of the method: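 Tox21 10K qHTS, HEK293, 600 cells/well, RealTime-Glo reagent co-dispensed with cells; 5 h preincubation, compound by pintool, 37 C, luminescence at 0–40 h.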
Experiment [17] in a line: A CellTox Green Cytotoxicity Assay to monitor cytotoxicity in HEK293 cells - 0 hour (AID 1224869). Further: nearly all actives have a fitted effect of over 50% in size. Summed up: (§1)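 Seeding of HEK293 cells together with cytotoxicity dye preceded a 5 h incubation at 37 C/5% CO2. Test compounds in DMSO were then added and fluorescence monitored across 40 h.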
Experiment [18] can be described thus: qHTS RealTime-Glo MT Cell Viability Assay in HepG2 cells - 40 hour (AID 1224870). Further: nearly all actives have a fitted effect of over 50% in size. The gist of the method: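 HepG2 cells (600/well) mixed with RealTime-Glo MT reagent, settled 5 h at 37 C/5% CO2 before compound addition. Nonlytic NanoLuc luminescence from viable-cell prosubstrate reduction read repeatedly during 40 h treatment at 37 C.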
Experiment [19] can be described thus: A CellTox Green Cytotoxicity Assay to monitor cytotoxicity in HEK293 cells - 40 hour (AID 1224871). Further: nearly all actives have a fitted effect of over 45% in size. Further: potency means the concentration at half of the fitted maximal effect. Summed up: as §1
For experiment [20], the target named is Nuclear receptor subfamily 1 group I member 3 (Homo sapiens) (UniProt Q14994). The experiment is described as follows: qHTS assay to identify small molecule antagonists of the constitutive androstane receptor (CAR) signaling pathway (AID 1224838).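 Further: HepG2 cells stably expressing hCAR with CYP2B6 luciferase reporter stimulated by CITCO; nearly all actives have a fitted effect of over 40% in size.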 The gist of the method:
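Reporter luminescence was quantified after 24 h exposure of hCAR/CYP2B6-2.2kb double-stable HepG2 cells to compounds at 15 concentrations in the presence of 50 nM CITCO final.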

Unmarked numbers belong to inactive results. Results filed as inconclusive are left out. Calls of active or inactive are those of the source. Unless noted, the call rests on the fitted dose curve; in most records, active means well fitted curve in the direction sought with a large enough effect in the repeat runs; inconclusive means weak or mixed curves; inactive means no such curve, though single readings can be large; an effect the other way counts as inactive or inconclusive.
On the % scale 0 is the no-effect control and ±100 the full control effect.

Chain of Nuclear receptor subfamily 1 group I member 3 (Homo sapiens) (Q14994 whole entry, looked up): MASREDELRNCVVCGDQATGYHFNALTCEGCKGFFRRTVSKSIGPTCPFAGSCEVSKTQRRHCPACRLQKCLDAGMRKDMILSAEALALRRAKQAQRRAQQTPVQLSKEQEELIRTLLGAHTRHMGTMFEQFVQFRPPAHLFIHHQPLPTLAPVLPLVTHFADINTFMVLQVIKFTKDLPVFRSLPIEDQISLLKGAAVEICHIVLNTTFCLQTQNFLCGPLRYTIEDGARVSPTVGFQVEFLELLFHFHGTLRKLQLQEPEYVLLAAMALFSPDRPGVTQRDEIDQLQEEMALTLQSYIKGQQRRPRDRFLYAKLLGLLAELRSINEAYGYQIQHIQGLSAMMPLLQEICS
Chain of Thyrotropin receptor (Homo sapiens) (P16473 whole entry, looked up): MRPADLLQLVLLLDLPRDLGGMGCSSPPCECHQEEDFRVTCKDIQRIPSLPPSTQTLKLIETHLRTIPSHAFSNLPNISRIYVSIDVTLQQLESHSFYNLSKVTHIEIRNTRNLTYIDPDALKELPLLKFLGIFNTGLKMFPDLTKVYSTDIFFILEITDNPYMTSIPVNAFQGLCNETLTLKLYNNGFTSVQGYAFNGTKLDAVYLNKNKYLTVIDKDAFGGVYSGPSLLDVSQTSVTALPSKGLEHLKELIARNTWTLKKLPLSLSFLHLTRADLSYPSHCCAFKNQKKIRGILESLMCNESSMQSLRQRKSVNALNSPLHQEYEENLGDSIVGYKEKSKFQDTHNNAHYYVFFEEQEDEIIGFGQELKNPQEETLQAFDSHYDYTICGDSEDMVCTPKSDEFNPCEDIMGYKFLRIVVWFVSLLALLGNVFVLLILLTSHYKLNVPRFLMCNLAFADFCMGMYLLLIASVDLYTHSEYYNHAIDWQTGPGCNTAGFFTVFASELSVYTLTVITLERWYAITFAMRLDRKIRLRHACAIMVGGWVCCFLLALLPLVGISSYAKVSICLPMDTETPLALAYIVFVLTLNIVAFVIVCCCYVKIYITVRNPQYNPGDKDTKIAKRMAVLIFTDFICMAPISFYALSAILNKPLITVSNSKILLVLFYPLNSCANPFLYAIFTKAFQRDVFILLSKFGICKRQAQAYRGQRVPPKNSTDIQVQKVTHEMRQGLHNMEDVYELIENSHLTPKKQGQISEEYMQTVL
Chain of Luciferin 4-monooxygenase (Photinus pyralis) (P08659 whole entry, looked up): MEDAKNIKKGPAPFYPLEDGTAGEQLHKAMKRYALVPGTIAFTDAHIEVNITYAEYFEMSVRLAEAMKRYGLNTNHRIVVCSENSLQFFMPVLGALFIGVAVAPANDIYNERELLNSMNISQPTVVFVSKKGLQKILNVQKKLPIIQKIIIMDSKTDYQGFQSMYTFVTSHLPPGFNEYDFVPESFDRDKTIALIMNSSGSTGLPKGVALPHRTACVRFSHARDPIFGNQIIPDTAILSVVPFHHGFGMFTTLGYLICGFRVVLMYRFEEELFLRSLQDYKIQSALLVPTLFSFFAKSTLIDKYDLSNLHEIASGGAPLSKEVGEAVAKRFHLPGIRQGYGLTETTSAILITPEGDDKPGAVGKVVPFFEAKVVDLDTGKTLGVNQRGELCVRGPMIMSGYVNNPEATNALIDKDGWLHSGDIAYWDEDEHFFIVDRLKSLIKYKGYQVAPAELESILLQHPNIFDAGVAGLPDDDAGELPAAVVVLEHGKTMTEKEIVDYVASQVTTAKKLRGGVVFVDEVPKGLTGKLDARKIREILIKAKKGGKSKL

In the case of `N#CSCC(=O)O`, the Potency result in experiment [1], in experiment [2], in [3], in experiment [4], in experiment [5] and in [6] was “inactive” in each case. The Potency result in [7], in [8], in experiment [9], in experiment [10], in [12] and in [13] was “inactive” in each case. Further, the Potency entry in experiment [15], in experiment [16], in [17], in experiment [18] and in experiment [19] was “inactive” each time. In [11], the call was inactive. Moreover, the activity change, positive = activation in experiment [14] was 4.98% [at 42.5 µM].

`O=C1CCCCCCCCCCC(=O)OCCO1`: the Potency result in experiment [1], in experiment [2], in [3], in [20], in experiment [5] and in [8] was “inactive” each time. In addition, the Potency entry in [9], in [10], in experiment [15], in experiment [16] and in experiment [18] was “inactive” throughout. The molecule was called inactive in experiment [11].

For the molecule `CC1=C2[C@H](/C=C(\C)C(=O)O)CC[C@@H](C)[C@H]2CC1`, the Potency result in experiment [1], in [2], in experiment [3], in experiment [20], in experiment [5] and in experiment [6] was “inactive” throughout. The Potency result in experiment [7], in experiment [8], in [10], in experiment [12], in experiment [15] and in experiment [18] was “inactive” throughout. Besides, the result in experiment [11] was inactive. The Potency in experiment [13] was 56.5 µM (active). The activity change, positive = activation in experiment [14] is -46%.

In the case of `Clc1cccc(-c2cc(Cl)cc(Cl)c2)c1`, the Potency result in experiment [1], in experiment [2], in [3], in experiment [20], in experiment [5] and in [6] was “inactive” each time. The Potency result in experiment [7], in experiment [13], in [15] and in experiment [18] was “inactive” each time. The Potency in [9] was 53 µM (active); in experiment [19], 37.5 µM (active). For the same molecule, in [14], the activity change, positive = activation is -3.25%.

`CCCCCCCCCC#N`: the Potency entry in [1], in experiment [2], in experiment [3], in experiment [4], in experiment [5] and in experiment [6] was “inactive” in each case. The Potency entry in experiment [7], in experiment [8], in experiment [9], in [10], in experiment [12] and in experiment [13] was “inactive” throughout. Further, the Potency entry in [15], in [16], in experiment [17], in experiment [18] and in experiment [19] was “inactive” throughout. Further, in experiment [11], the molecule was called inactive. The activity change, positive = activation in [14] was -15.2%.

`CC(C)(C)c1ccc(OC(=O)c2ccccc2O)cc1`: the Potency was 1.78 µM (active) in experiment [1] and 10.9 µM (active) in experiment [7]. Moreover, the Potency result in experiment [2], in [3], in experiment [20], in experiment [5], in experiment [6] and in experiment [8] was “inactive” each time. Further, the Potency result in experiment [10], in [13], in experiment [15], in [16], in [17] and in experiment [19] was “inactive” in each case. Moreover, in [11], the outcome was inactive. In addition, the activity change, positive = activation in experiment [14] is 132% (active).

With `CCN1CC(CCN2CCOCC2)C(c2ccccc2)(c2ccccc2)C1=O` (configuration not stated), the Potency entry in experiment [1], in experiment [2], in experiment [3], in [20], in experiment [5] and in experiment [6] was “inactive” throughout. Besides, the Potency entry in [7], in experiment [8], in [9], in experiment [10], in experiment [12] and in experiment [13] was “inactive” each time. Moreover, the Potency result in [15], in [16], in experiment [18] and in [19] was “inactive” in each case. Also, the molecule was classed as inactive in experiment [11]. Further, the activity change, positive = activation in experiment [14] is -6.21% [at 42.5 µM].

The values above are taken from PubChem BioAssay (Tox21).
